Experimental data from PubChem BioAssay.
Calls of active or inactive are those of the source.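 The calls were made as follows: active = inhibition above 20% together with a positive visual image hit; inconclusive = visual image hit but inhibition not above 20%; inactive = no visual image hit.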

Assay: inhibitors of TNFa-induced NFkB p65 translocation, primary screen, imaging, HUVEC, MLSMR starter and 10KST1 sets (AID 438);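 also: compound added about 3h40 before a 20 min TNFalpha stimulation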;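 as to inhibition: signal is the nuclear over cytoplasmic p65 intensity ratio per well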
Details: HUVEC TNFa-induced p65 nuclear translocation; cell count: measured here: nuclei count (cytotoxicity indicator), at 2.08 µM; inhibition: at 2 µM, stronger effect = higher value, 0% TNFa-plus-vehicle, 100% no-TNFa wells

SMILES | inhibition | cell count
Cc1nnc(NC(=O)c2ccco2)s1 | 1.3% (inactive) | 697
CCCCC(CC)CNC(=O)C1CCCN(S(=O)(=O)c2cnc[nH]2)C1 (stereo not given) | 8.7% (inactive) | 565
CC(C)CNC(=O)c1ccccc1NC(=O)c1ccc(CN2CCOCC2)cc1 | 5.7% (inactive) | 729
O=C(NCC(c1cccnc1)N1CCN(c2ccc(F)cc2)CC1)c1ccc(F)cc1 (stereo not given) | 7.4% (inactive) | 346
CCOC(=O)N1CCN(C(=O)COc2ccc(S(=O)(=O)NC3CCCCC3)cc2C)CC1 | 9.7% (inactive) | 536
O=C(OCC#CCSc1nc2ccccc2s1)c1ccco1 | -19.8% (inactive) | 639
COC(=O)c1cccc(NC(=O)CSc2nnc(COc3ccc(C#N)cc3)n2-c2ccccc2)c1 | 3.7% (inactive) | 599
Cc1ccc2c(c1)C(O)(CC(=O)c1ccc3c(c1)OCO3)C(=O)N2 (stereo not given) | 9.5% (inactive) | 671
Cc1ccc(NCC(O)C(O)C(O)CO)cc1C (stereo not given) | 0.6% (inactive) | 516
CCCc1nc(NCc2ccncc2)c2nnn(Cc3ccccc3F)c2n1 | -6.1% (inactive) | 711
CCCC1c2ccc(C)n2CCN1C(=O)Nc1ccccc1Cl (stereo not given) | 2.3% (inactive) | 243
CCCCC(O)(C(NC=O)C(=O)OC)C(F)(F)F (stereo not given) | -10.7% (inactive) | 703
O=C1c2ccccc2C(Nc2cccnc2)N1Cc1ccccc1Cl (stereo not given) | -14.6% (inactive) | 674
CC(Sc1nnnn1C)C(=O)Nc1ccc(Oc2ccccc2)cc1 (stereo not given) | 0.5% (inactive) | 354
COc1ccccc1NC(=O)CSc1nnnn1-c1ccc2c(c1)OCO2 | -9.4% (inactive) | 349
